# From PubChem BioAssay (NCATS)
# Inconclusive results are not listed. Active and inactive are the calls of the source. The call rests on the fitted dose curve; in most records, active means well fitted inhibition curve with a large enough effect; inconclusive means small, poorly fitted or top-dose-only effect; inactive means flat fitted curve, though single readings scatter.
# Tested on: SC27B
# Experiment: qHTS profiling for inhibitors of Plasmodium falciparum proliferation (AID 504749); further: nearly all actives have a fitted effect of over 60% in size;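 on activity, negative = inhibition: 0% = DMSO vehicle and full inhibition = artemisinin control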
# Settings: P. falciparum in erythrocytes, SYBR Green DNA, 72 h; series mostly up to 28.7 µM; activity, negative = inhibition: at the top concentration
# How it was run: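 P. falciparum-infected erythrocytes (0.3% parasitemia, 2.5% hematocrit final) were exposed to compounds for 72 h at 37 C in 5% CO2, then lysed with SYBR Green buffer overnight at room temperature; parasite DNA fluorescence was normalized to artemisinin and DMSO controls.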
# Potency means the concentration at half of the fitted maximal effect.
SMILES,"activity, negative = inhibition",Potency
O=[N+]([O-])c1ccccc1,3.8% (inactive),
O=C1CC[C@@]2(O)C3Cc4ccc(O)c5c4C2(CCN3CC2CC2)[C@H]1O5 (some centres not stated),6.67% (inactive),
O=C/C=C/c1ccccc1,3.47% (inactive),
CCNC(C)Cc1cccc(C(F)(F)F)c1 (configuration not stated),-10.6% (inactive),
CC1CCC(C(C)C)C(OC(=O)c2ccccc2N)C1 (configuration not stated),-25.6% (inactive),
c1csc(C2(N3CCCCC3)CCCCC2)c1,0.179% (inactive),
CCN(CC)C(=O)/C(Cl)=C(\C)OP(=O)(OC)OC,3.72% (inactive),
CCC1(CC)C(=O)NC(=O)N(C)C1=O,-0.834% (inactive),
c1cc2c(c(NC3=NCCN3)c1)CCCC2,-0.599% (inactive),
CCC1C(C)=NN=C(c2ccc(OC)c(OC)c2)c2cc(OC)c(OC)cc21 (configuration not stated),-20.8% (inactive),
CCC(=O)O[C@@](Cc1ccccc1)(c1ccccc1)[C@@H](C)CN(C)C,-16.5% [at 12.8 µM] (inactive),
C=CCC1(C(C)CCC)C(=O)N=C(S)NC1=O (configuration not stated),4.77% (inactive),
F/C(COc1ccc2c(c1)[nH]c1ccccc12)=C1/CN2CCC1CC2,,10 µM (active)
Oc1cccc[c]1[Hg][Cl],,10 µM (active)
ClC1C(Cl)C(Cl)C(Cl)C(Cl)C1Cl (configuration not stated),7.78% (inactive),
CCCCCCCCCC(=O)O[C@H]1CC[C@H]2[C@@H]3CCC4=CC(=O)CC[C@]4(C)[C@H]3CC[C@]12C,-4.66% (inactive),
CCC1(c2ccccc2)C(=O)NC(=O)N(C(=O)c2ccccc2)C1=O (configuration not stated),-4.32% (inactive),
COc1ccc2c(c1OC)C(=O)OC2C1c2cc3c(cc2CCN1C)OCO3 (configuration not stated),-0.948% (inactive),
C=CCN=C=S,-2.7% (inactive),
OC(c1ccccc1)(c1ccccc1)C1CN2CCC1CC2 (configuration not stated),-14.3% (inactive),
CCOc1ccc2c3c1O[C@H]1[C@@H](O)C=C[C@H]4[C@@H](C2)N(C)CC[C@@]341,-0.0432% (inactive),
Cc1sc2ccccc2c1CC1=NCCN1,-3.08% (inactive),
O=C1CN=C(c2ccccc2)c2cc(Cl)ccc2N1CC1CC1,-8.89% (inactive),
CC(C)Nc1ccc(Nc2ccccc2)cc1,,12.6 µM (active)
c1ccc2cc(CC3=NCCN3)ccc2c1,2.26% (inactive),
CCCN1CCCC2Cc3[nH]ncc3CC21 (configuration not stated),9.91% (inactive),
Oc1cc(Cl)c(Cl)cc1Cl,-23.2% (inactive),
